For 18 compounds, Potency results are on record in PubChem BioAssay (NCATS).

What all share (assay): qHTS profiling for inhibitors of Plasmodium falciparum proliferation (AID 504749); further: nearly all actives have a fitted effect of over 60% in size
Details in all cases: P. falciparum in erythrocytes, SYBR Green DNA, 72 h; series mostly up to 28.7 µM
(In qHTS, concentration-response curves come from the screen itself.)

The test system of experiment [1] is CP265. Summed up:
(§1)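 In a 72 h erythrocytic culture (37 C, humidified, 5% CO2) at 2.5% hematocrit and 0.3% starting parasitemia, compounds were tested; SYBR Green I in detergent lysis buffer stained parasite DNA overnight.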

Experiment [2] deals with CP266. Summed up:
as §1

The subject of experiment [3] is CP268. The procedure, abridged:
as §1

The subject of experiment [4] is CP269. Summed up: as §1
The subject of experiment [5] is CP286. The procedure, abridged: as §1
Experiment [6] concerns CP291. The procedure, abridged: as §1
Experiment [7] relates to CP297. Summed up:
as §1

Experiment [8] concerns CP305. The procedure, abridged:
as §1

Experiment [9] has as its system CP315. The procedure, abridged:
as §1

In experiment [10] the test system is CP325. The procedure, abridged: as §1

Results filed as inconclusive are left out. The source made the active and inactive calls. The call rests on the fitted dose curve; in most records, active means well fitted inhibition curve with a large enough effect; inconclusive means small, poorly fitted or top-dose-only effect; inactive means flat fitted curve, though single readings scatter.
Potency means the concentration at half of the fitted maximal effect.

Regarding `CCCCCCCC/C=C\CCCCCCCC(=O)O`, the Potency result in experiment [1], in experiment [2], in experiment [3], in experiment [4], in experiment [5] and in experiment [6] was “inactive” throughout. Further, the Potency result in experiment [7], in experiment [8], in [9] and in [10] was “inactive” each time.
For `CCCCCCCCCCCCCCCC(=O)OCC(COC(=O)CCCCCCCCCCCCCCC)OC(=O)CCCCCCCCCCCCCCC`, the Potency result in [1], in experiment [2], in [3], in [4], in [5] and in experiment [6] was “inactive” in each case. Besides, the Potency result in experiment [7], in experiment [8], in experiment [9] and in experiment [10] was “inactive” in each case.
Turning to `O=C(O)CN(CCN(CC(=O)O)CC(=O)O)CC(=O)O`, the Potency result in experiment [1], in [2], in experiment [3], in experiment [4], in experiment [5] and in experiment [6] was “inactive” in each case. Also, the Potency entry in [7], in [8], in experiment [9] and in [10] was “inactive” throughout.
Consider `CC(NNC(=O)c1ccccc1)c1ccccc1` (centres undefined), for which the Potency entry in experiment [1], in experiment [2], in experiment [3], in experiment [4], in [5] and in experiment [6] was “inactive” each time. For the same compound, the Potency entry in [7], in experiment [8], in experiment [9] and in [10] was “inactive” throughout.
Consider `CCCC(=O)O[C@]1(C(=O)CCl)[C@H](C)C[C@@H]2[C@H]3CCC4=CC(=O)C=C[C@]4(C)[C@@]3(F)C(=O)C[C@@]21C`, for which the Potency in experiment [1] was 2.82 µM (active); in experiment [2] it was 3.38 µM (active); in experiment [3], 4.26 µM (active); in experiment [4] it was 4.26 µM (active); in experiment [5], 2.82 µM (active); in experiment [6] it was 4.26 µM (active). In addition, the Potency in experiment [7] is 1.9 µM (active); in experiment [8], 4.26 µM (active); in experiment [9], 3.79 µM (active); in experiment [10], 4.26 µM (active).
For the compound `C[C@H]1C[C@H]2[C@@H]3CCC4=CC(=O)C=C[C@]4(C)[C@@]3(F)[C@@H](O)C[C@]2(C)[C@@]1(O)C(=O)CO`, the Potency result in experiment [1], in experiment [2], in [3], in [4], in experiment [5] and in experiment [6] was “inactive” throughout. Moreover, the Potency entry in experiment [7], in experiment [8], in experiment [9] and in experiment [10] was “inactive” in each case.
In the case of `Cc1c(C)c2c(c(C)c1O)CC[C@@](C)(CCC[C@H](C)CCC[C@H](C)CCCC(C)C)O2`, the Potency entry in [1], in [2], in [3], in experiment [4], in [5] and in experiment [6] was “inactive” each time. Besides, the Potency entry in [7], in [8], in experiment [9] and in experiment [10] was “inactive” throughout.
As for `CCN(CC)Cc1cc(Nc2ccnc3cc(Cl)ccc23)ccc1O`, the Potency was 0.02 µM (active) in experiment [1]; 0.102 µM (active) in experiment [2]; 0.051 µM (active) in experiment [3]; 0.0455 µM (active) in experiment [4]; 0.0316 µM (active) in experiment [5]; 0.0455 µM (active) in [6]. In addition, the Potency is 0.0907 µM (active) in experiment [7], 0.0405 µM (active) in experiment [8], 0.287 µM (active) in experiment [9] and 0.0573 µM (active) in experiment [10].
As for `CCCCC/C=C\C/C=C\CCCCCCCC(=O)O`, the Potency result in experiment [1], in experiment [2], in [3], in [4], in experiment [5] and in [6] was “inactive” each time. The Potency entry in experiment [7], in [8], in experiment [9] and in experiment [10] was “inactive” each time.
As for `O=S(=O)(O)c1ccc2c(N=Nc3ccc(S(=O)(=O)O)c4ccccc34)c(O)c(S(=O)(=O)O)cc2c1`, the Potency result in experiment [1], in experiment [2], in experiment [3], in experiment [4], in [5] and in [6] was “inactive” throughout. Further, the Potency entry in [7], in experiment [8], in [9] and in [10] was “inactive” each time.
In the case of `CC(=O)Oc1c(C)cc(OCC(O)CNC(C)C)c(C)c1C` (centres undefined), the Potency entry in [1], in [2], in experiment [3], in experiment [4], in [5] and in [6] was “inactive” throughout. The Potency entry in [7], in experiment [8], in experiment [9] and in experiment [10] was “inactive” each time.
`CO[C@H]1C[C@@H]2CC[C@@H](C)[C@@](O)(O2)C(=O)C(=O)N2CCCC[C@H]2C(=O)O[C@H]([C@H](C)C[C@@H]2CC[C@@H](OCCO)[C@H](OC)C2)CC(=O)[C@H](C)/C=C(\C)[C@@H](O)[C@@H](OC)C(=O)[C@H](C)C[C@H](C)/C=C/C=C/C=C/1C`: the Potency in experiment [1] is 1.12 µM (active); in [2], 6.01 µM (active); in experiment [3], 4.26 µM (active); in [4], 4.26 µM (active); in experiment [5] it was 3.16 µM (active); in experiment [6], 4.26 µM (active). Further, the Potency in [7] is 3.79 µM (active); in experiment [8] it was 4.78 µM (active); in [9], 4.26 µM (active); in [10], 4.78 µM (active).
Consider `C#CCOc1ccc2c(C)cc(=O)oc2c1`, for which the Potency result in [1], in experiment [2], in experiment [3], in [4], in [5] and in experiment [6] was “inactive” in each case. Moreover, the Potency result in experiment [7], in experiment [8], in experiment [9] and in [10] was “inactive” throughout.
Turning to `CC(C(=O)O)c1ccc(N2Cc3ccccc3C2=O)cc1` (centres undefined), the Potency entry in experiment [1], in [2], in experiment [3], in experiment [4], in experiment [5] and in experiment [6] was “inactive” throughout. Further, the Potency entry in experiment [7], in experiment [8], in experiment [9] and in [10] was “inactive” throughout.
As for `Cc1ccccc1`, the Potency entry in experiment [1], in experiment [2], in experiment [3], in experiment [4], in [5] and in [6] was “inactive” in each case. The Potency result in experiment [7], in [8], in experiment [9] and in experiment [10] was “inactive” each time.
For the compound `O=C(Nc1ccc(Br)cc1)c1cc(Br)c(Br)s1`, the Potency in experiment [3] was 12 µM (active); in [8] it was 16.9 µM (active).
Turning to `NC1C2CN(c3nc4c(cc3F)c(=O)c(C(=O)O)cn4-c3ccc(F)cc3F)CC12` (centres undefined), the Potency in experiment [4] was 6.75 µM (active).
With `C#C[C@]1(O)CC[C@H]2[C@@H]3CCC4=CCCC[C@@H]4[C@H]3C(=C)C[C@@]21CC`, the Potency entry in [2], in [4], in experiment [6], in [7], in experiment [9] and in [10] was “inactive” in each case.
